# Laboratory results: the supplement of paper PMC6992640
# Tested on: UCD52 (cells of a triple-negative basal-like breast cancer xenograft)
# Experiment: cell viability of combination (% of vehicle); higher = less cytotoxic
# Conditions: 1 µM; 72 h; partner dose: 10 nM
# Description: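 PDX cells were treated for 72 h with each drug at 1 µM plus afatinib (10 nM; 1 µM for WHIM30). Luciferase viability is expressed as percent of vehicle.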
row,SMILES,cell viability of combination
1,CC1(C)CCC(c2ccc(Cl)cc2)=C(CN2CCN(c3ccc(C(=O)NS(=O)(=O)c4ccc(NC(CCN5CCOCC5)CSc5ccccc5)c(S(=O)(=O)C(F)(F)F)c4)cc3)CC2)C1 (stereo not given) [ABT-263 (Navitoclax)] + CN(C)C/C=C/C(=O)Nc1cc2c(Nc3ccc(F)c(Cl)c3)ncnc2cc1O[C@H]1CCOC1 [Afatinib],38
2,CN1CCN(CCCN2c3ccccc3Sc3ccc(C(F)(F)F)cc32)CC1.Cl.Cl [Trifluoperazine 2HCl] + CN(C)C/C=C/C(=O)Nc1cc2c(Nc3ccc(F)c(Cl)c3)ncnc2cc1O[C@H]1CCOC1 [Afatinib],73.1
3,CO[C@@]12[C@H](COC(N)=O)C3=C(C(=O)C(C)=C(N)C3=O)N1C[C@@H]1N[C@@H]12 [Mitomycin C] + CN(C)C/C=C/C(=O)Nc1cc2c(Nc3ccc(F)c(Cl)c3)ncnc2cc1O[C@H]1CCOC1 [Afatinib],58.4
4,CC(C)(C)c1ccc(C(=O)CCCN2CCC(OC(c3ccccc3)c3ccccc3)CC2)cc1 [Ebastine] + CN(C)C/C=C/C(=O)Nc1cc2c(Nc3ccc(F)c(Cl)c3)ncnc2cc1O[C@H]1CCOC1 [Afatinib],70.1
5,O=C(O)c1cc(O)c(O)c(O)c1 [Gallic acid] + CN(C)C/C=C/C(=O)Nc1cc2c(Nc3ccc(F)c(Cl)c3)ncnc2cc1O[C@H]1CCOC1 [Afatinib],73.6
6,COc1cc2c(Oc3ccc(NC(=O)C4(C(=O)Nc5ccc(F)cc5)CC4)cc3F)ccnc2cc1OCCCN1CCOCC1 + CN(C)C/C=C/C(=O)Nc1cc2c(Nc3ccc(F)c(Cl)c3)ncnc2cc1O[C@H]1CCOC1 [Afatinib],28.5
7,CC(NCCCc1cccc(C(F)(F)F)c1)c1cccc2ccccc12.Cl (stereo not given) [Cinacalcet HCl] + CN(C)C/C=C/C(=O)Nc1cc2c(Nc3ccc(F)c(Cl)c3)ncnc2cc1O[C@H]1CCOC1 [Afatinib],67.7
8,COc1cccc2c1C(=O)c1c(O)c3c(c(O)c1C2=O)CC(O)(C(=O)CO)CC3OC1CC(N)C(O)C(C)O1 (stereo not given) [Doxorubicin] + CN(C)C/C=C/C(=O)Nc1cc2c(Nc3ccc(F)c(Cl)c3)ncnc2cc1O[C@H]1CCOC1 [Afatinib],28.5
9,CO[C@H]1C[C@@H]2CC[C@@H](C)[C@@](O)(O2)C(=O)C(=O)N2CCCC[C@H]2C(=O)O[C@H]([C@H](C)C[C@@H]2CC[C@@H](OC(=O)C(C)(CO)CO)[C@H](OC)C2)CC(=O)[C@H](C)/C=C(\C)[C@@H](O)[C@@H](OC)C(=O)[C@H](C)C[C@H](C)/C=C/C=C/C=C/1C [Temsirolimus] + CN(C)C/C=C/C(=O)Nc1cc2c(Nc3ccc(F)c(Cl)c3)ncnc2cc1O[C@H]1CCOC1 [Afatinib],40.4
10,CN1CCN(CCOc2cc(OC3CCOCC3)c3c(Nc4c(Cl)ccc5c4OCO5)ncnc3c2)CC1 [Saracatinib (AZD0530)] + CN(C)C/C=C/C(=O)Nc1cc2c(Nc3ccc(F)c(Cl)c3)ncnc2cc1O[C@H]1CCOC1 [Afatinib],37.9
11,COC(=O)NC(C(=O)NC(Cc1ccccc1)C(O)CN(Cc1ccc(-c2ccccn2)cc1)NC(=O)C(NC(=O)OC)C(C)(C)C)C(C)(C)C (stereo not given) [Atazanavir] + CN(C)C/C=C/C(=O)Nc1cc2c(Nc3ccc(F)c(Cl)c3)ncnc2cc1O[C@H]1CCOC1 [Afatinib],56.9
12,CN1CCC(COc2cnc(-c3cccc(Cn4nc(-c5cccc(C#N)c5)ccc4=O)c3)nc2)CC1 + CN(C)C/C=C/C(=O)Nc1cc2c(Nc3ccc(F)c(Cl)c3)ncnc2cc1O[C@H]1CCOC1 [Afatinib],60.5
13,COC(=O)C12CCC(C)(C)CC1C1C(=O)C=C3C4(C)C=C(C#N)C(=O)C(C)(C)C4CCC3(C)C1(C)CC2 (stereo not given) [Bardoxolone methyl] + CN(C)C/C=C/C(=O)Nc1cc2c(Nc3ccc(F)c(Cl)c3)ncnc2cc1O[C@H]1CCOC1 [Afatinib],47.9
14,CC(C)C1=CC(=C2NNC(=O)N2c2ccc3c(ccn3C)c2)C(=O)C=C1O [Ganetespib (STA-9090)] + CN(C)C/C=C/C(=O)Nc1cc2c(Nc3ccc(F)c(Cl)c3)ncnc2cc1O[C@H]1CCOC1 [Afatinib],30.9
15,CC(C)c1nc(N(C)S(C)(=O)=O)nc(-c2ccc(F)cc2)c1C=CC(O)CC(O)CC(=O)[O-].CC(C)c1nc(N(C)S(C)(=O)=O)nc(-c2ccc(F)cc2)c1C=CC(O)CC(O)CC(=O)[O-].[Ca+2] (stereo not given) [Rosuvastatin Calcium] + CN(C)C/C=C/C(=O)Nc1cc2c(Nc3ccc(F)c(Cl)c3)ncnc2cc1O[C@H]1CCOC1 [Afatinib],55.2
16,COc1cc2c(Oc3ccc4[nH]c(C)cc4c3F)ncnc2cc1OCCCN1CCCC1 [Cediranib (AZD217)] + CN(C)C/C=C/C(=O)Nc1cc2c(Nc3ccc(F)c(Cl)c3)ncnc2cc1O[C@H]1CCOC1 [Afatinib],24.5
17,CN(C)CC=CC(=O)Nc1cc2c(Nc3ccc(F)c(Cl)c3)ncnc2cc1OC1CCOC1.O=C(O)C=CC(=O)O.O=C(O)C=CC(=O)O (stereo not given) [Afatinib dimaleate] + CN(C)C/C=C/C(=O)Nc1cc2c(Nc3ccc(F)c(Cl)c3)ncnc2cc1O[C@H]1CCOC1 [Afatinib],24.5
18,C#Cc1cccc(Nc2ncnc3cc(OCCOC)c(OCCOC)cc23)c1 [Erlotinib] + CN(C)C/C=C/C(=O)Nc1cc2c(Nc3ccc(F)c(Cl)c3)ncnc2cc1O[C@H]1CCOC1 [Afatinib],55
19,CCCCc1oc2ccc(NS(C)(=O)=O)cc2c1C(=O)c1ccc(OCCCN(CCCC)CCCC)cc1 [Dronedarone] + CN(C)C/C=C/C(=O)Nc1cc2c(Nc3ccc(F)c(Cl)c3)ncnc2cc1O[C@H]1CCOC1 [Afatinib],57.7
20,CS(=O)(=O)CCNCc1ccc(-c2ccc3ncnc(Nc4ccc(OCc5cccc(F)c5)c(Cl)c4)c3c2)o1.Cc1ccc(S(=O)(=O)O)cc1.Cc1ccc(S(=O)(=O)O)cc1 [Lapatinib Ditosylate] + CN(C)C/C=C/C(=O)Nc1cc2c(Nc3ccc(F)c(Cl)c3)ncnc2cc1O[C@H]1CCOC1 [Afatinib],41.5

row,SMILES,cell viability of combination
1,CC(C)C(=O)OCC(=O)[C@@]12O[C@H](C3CCCCC3)O[C@@H]1C[C@H]1[C@@H]3CCC4=CC(=O)C=C[C@]4(C)[C@H]3[C@@H](O)C[C@@]12C [Ciclesonide] + CN(C)C/C=C/C(=O)Nc1cc2c(Nc3ccc(F)c(Cl)c3)ncnc2cc1O[C@H]1CCOC1 [Afatinib],99.5
2,Cc1nc(NC(=O)N2CCCC2C(N)=O)sc1-c1ccnc(C(C)(C)C(F)(F)F)c1 (stereo not given) + CN(C)C/C=C/C(=O)Nc1cc2c(Nc3ccc(F)c(Cl)c3)ncnc2cc1O[C@H]1CCOC1 [Afatinib],43.4
3,COc1ccc2cc1Oc1ccc(cc1)CC1c3c(cc4c(c3Oc3cc5c(cc3OC)CCN(C)C5C2)OCO4)CCN1C (stereo not given) [Cepharanthine] + CN(C)C/C=C/C(=O)Nc1cc2c(Nc3ccc(F)c(Cl)c3)ncnc2cc1O[C@H]1CCOC1 [Afatinib],40.1
4,Nc1ncn(C2OC(CO)C(O)C2O)c(=O)n1 (stereo not given) [5-Azacytidine] + CN(C)C/C=C/C(=O)Nc1cc2c(Nc3ccc(F)c(Cl)c3)ncnc2cc1O[C@H]1CCOC1 [Afatinib],58.5
5,COc1cc2nccc(Oc3ccc(NC(=O)NC4CC4)c(Cl)c3)c2cc1C(N)=O [Lenvatinib (E7080)] + CN(C)C/C=C/C(=O)Nc1cc2c(Nc3ccc(F)c(Cl)c3)ncnc2cc1O[C@H]1CCOC1 [Afatinib],39.8
6,CC(C)CC(NC(=O)CNC(=O)c1cc(Cl)ccc1Cl)B(O)O (stereo not given) + CN(C)C/C=C/C(=O)Nc1cc2c(Nc3ccc(F)c(Cl)c3)ncnc2cc1O[C@H]1CCOC1 [Afatinib],18.1
7,CN(C)CCOc1ccc(C(=C(CCCl)c2ccccc2)c2ccccc2)cc1.O=C(O)CC(O)(CC(=O)O)C(=O)O [Toremifene Citrate] + CN(C)C/C=C/C(=O)Nc1cc2c(Nc3ccc(F)c(Cl)c3)ncnc2cc1O[C@H]1CCOC1 [Afatinib],77.4
8,CC(C)(C)c1ccc(C(O)CCCN2CCC(C(O)(c3ccccc3)c3ccccc3)CC2)cc1 (stereo not given) [Terfenadine] + CN(C)C/C=C/C(=O)Nc1cc2c(Nc3ccc(F)c(Cl)c3)ncnc2cc1O[C@H]1CCOC1 [Afatinib],59.1
9,CC(O)C(=O)O.CC(O)C(=O)O.CN1CCN(c2ccc3c(c2)NC(=C2C(=O)N=c4cccc(F)c4=C2N)N3)CC1 [Dovitinib Dilactic acid] + CN(C)C/C=C/C(=O)Nc1cc2c(Nc3ccc(F)c(Cl)c3)ncnc2cc1O[C@H]1CCOC1 [Afatinib],56.7
10,COc1cccc2c1C(=O)c1c(O)c3c(c(O)c1C2=O)C[C@@](O)(C(C)=O)C[C@@H]3O[C@H]1C[C@H](N)[C@H](O)[C@H](C)O1.Cl [Daunorubicin HCl] + CN(C)C/C=C/C(=O)Nc1cc2c(Nc3ccc(F)c(Cl)c3)ncnc2cc1O[C@H]1CCOC1 [Afatinib],20.8
11,COc1cc(C(=O)O)ccc1NC(=O)C1NC(CC(C)(C)C)C(C#N)(c2ccc(Cl)cc2F)C1c1cccc(Cl)c1F (stereo not given) + CN(C)C/C=C/C(=O)Nc1cc2c(Nc3ccc(F)c(Cl)c3)ncnc2cc1O[C@H]1CCOC1 [Afatinib],60.4
12,C=C1C(=CC=C2CCCC3(C)C2CCC3C(C)CCCC(C)(C)O)CC(O)CC1O (stereo not given) [Calcitriol] + CN(C)C/C=C/C(=O)Nc1cc2c(Nc3ccc(F)c(Cl)c3)ncnc2cc1O[C@H]1CCOC1 [Afatinib],43.3
13,N.N.O=C([O-])C1(C(=O)[O-])CCC1.[Pt+2] [Carboplatin] + CN(C)C/C=C/C(=O)Nc1cc2c(Nc3ccc(F)c(Cl)c3)ncnc2cc1O[C@H]1CCOC1 [Afatinib],68.6
14,COc1ccc2c(O[C@H]3CC4C(=O)N(C)CCCC/C=C\[C@H]5C[C@@]5(C(=O)NS(=O)(=O)C5CC5)NC(=O)[C@@H]4C3)cc(-c3nc(C(C)C)cs3)nc2c1C (stereo not given in full) [Simeprevir] + CN(C)C/C=C/C(=O)Nc1cc2c(Nc3ccc(F)c(Cl)c3)ncnc2cc1O[C@H]1CCOC1 [Afatinib],64.5
15,O=C(NC1CCN(CCCCC2(C(=O)NCC(F)(F)F)c3ccccc3-c3ccccc32)CC1)c1ccccc1-c1ccc(C(F)(F)F)cc1 [Lomitapide] + CN(C)C/C=C/C(=O)Nc1cc2c(Nc3ccc(F)c(Cl)c3)ncnc2cc1O[C@H]1CCOC1 [Afatinib],43.9
16,COC(=O)c1ccc2c(c1)NC(=O)C2=C(Nc1ccc(N(C)C(=O)CN2CCN(C)CC2)cc1)c1ccccc1 [Nintedanib (BIBF 1120)] + CN(C)C/C=C/C(=O)Nc1cc2c(Nc3ccc(F)c(Cl)c3)ncnc2cc1O[C@H]1CCOC1 [Afatinib],19.6
17,CC[C@@]1(O)C(=O)OCc2c1cc1n(c2=O)Cc2cc3c(CN(C)C)c(O)ccc3nc2-1.Cl [Topotecan HCl] + CN(C)C/C=C/C(=O)Nc1cc2c(Nc3ccc(F)c(Cl)c3)ncnc2cc1O[C@H]1CCOC1 [Afatinib],66.5
18,COc1cc(Nc2ncc(F)c(Nc3ccc4c(n3)N(COP(=O)(O)O)C(=O)C(C)(C)O4)n2)cc(OC)c1OC [Fostamatinib (R788)] + CN(C)C/C=C/C(=O)Nc1cc2c(Nc3ccc(F)c(Cl)c3)ncnc2cc1O[C@H]1CCOC1 [Afatinib],74.9
19,CC(=O)c1cc2c(o1)C(=O)c1ccccc1C2=O [Napabucasin] + CN(C)C/C=C/C(=O)Nc1cc2c(Nc3ccc(F)c(Cl)c3)ncnc2cc1O[C@H]1CCOC1 [Afatinib],17.4
20,CCN(CC)CCNC(=O)c1c(C)[nH]c(C=C2C(=O)Nc3ccc(F)cc32)c1C.O=C(O)CC(O)C(=O)O [Sunitinib malate] + CN(C)C/C=C/C(=O)Nc1cc2c(Nc3ccc(F)c(Cl)c3)ncnc2cc1O[C@H]1CCOC1 [Afatinib],43.6
